The source of these data is PubChem BioAssay (Tox21).

Values joined by “and” are separate entries in the source; they are usually repeats but may differ in a detail not shown here. Equal entries are not always repeated. Results filed as inconclusive are left out. Some compounds were tested as several samples or in several runs, with calls that do not always agree. Active and inactive are the calls of the source. Unless noted, calls come from the whole dose curve; as a rule, active = well fitted curve in the direction sought with a large enough effect in the repeat runs; inconclusive = weak or mixed curves; inactive = no such curve, though single readings can be large; an effect the other way counts as inactive or inconclusive.

For experiment [1], the target named is Thyrotropin-releasing hormone receptor (Homo sapiens) (UniProt P34981). Nature of the experiment: qHTS assay to identify small molecule agonists of the thyrotropin-releasing hormone receptor (TRHR) signaling pathway (AID 1346891; calls by dose curve;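 note: HEK293 cells expressing TRHR with calcium dye readout; series mostly up to about 58 µM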). Put shortly:
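Kinetic fluorescence (3 min, 1 s intervals) reported intracellular calcium after compound transfer onto TRHR-Hek293 cells pre-loaded with dye for 2 h at 37 °C.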

The nature of experiment [2]: Human pregnane X receptor (PXR) small molecule agonists, qHTS cell viability counter screen (AID 1346977). Note: nearly all actives have a fitted effect of over 50% in size. Note: potency is the fitted concentration of half-maximal effect. Put shortly:
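HepG2 cells stably carrying the PXR-Luc reporter are cultured with 5% charcoal-stripped FBS and treated with compounds for 24hr. CellTiter-Fluor is added at 23hr and fluorescence is read after 1hr.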
Background: In qHTS, concentration-response curves come from the screen itself.

Experiment [3] is described as follows: Caspase-3/7 induction in HepG2 cells by small molecules, qHTS assay (AID 1346978). Note: nearly all actives have a fitted effect of over 15% in size. In short, it runs like this: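 Caspase-3/7 induction was measured by Caspase-Glo 3/7 luminescence (30 min, room temperature) after a 17 hr compound exposure of wild-type HepG2 cells seeded at 2,000 per well and pre-incubated 5 hr.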
Experiment [4] is described as follows: Caspase-3/7 induction in CHO-K1 cells by small molecules, qHTS cell viability counter screen (AID 1346979). Note: nearly all actives have a fitted effect of over 35% in size. Note: potency is the fitted concentration of half-maximal effect. In short, it runs like this: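 Seeding: 1,500 CHO-K1 cells/well. Rest: 5hr, 37C. Treatment: compounds in DMSO, 16hr. Read: CellTiter-Fluor, 1hr, fluorescence.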
The nature of experiment [5]: Caspase-3/7 induction in CHO-K1 cells by small molecules, qHTS assay (AID 1346980). Note: nearly all actives have a fitted effect of over 15% in size. Put shortly:
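Luminescent Caspase-Glo 3/7 read (30min, room temperature) quantified apoptosis induction. Cells were wild-type CHO-K1, treated with compound for 17hr at 37 C and 5% CO2.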

Experiment [6] is described as follows: Caspase-3/7 induction in HepG2 cells by small molecules, qHTS cell viability counter screen (AID 1346981). Note: nearly all actives have a fitted effect of over 30% in size. Note: potency is the fitted concentration of half-maximal effect. Put shortly:
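After a 5-hr attachment period at 37 C and 5% CO2, wild-type HepG2 cells received compounds in DMSO. Sixteen hours later CellTiter-Fluor was dispensed and the fluorescent signal quantified after a further hour.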

The target in experiment [7] is Nuclear receptor subfamily 1 group I member 2 (Homo sapiens) (UniProt O75469). Nature of the experiment: Human pregnane X receptor (PXR) small molecule agonists, qHTS assay (AID 1346982). Note: nearly all actives have a fitted effect of over 35% in size. Note: potency is the fitted concentration of half-maximal effect. Put shortly:
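Tox21 qHTS; PXR-Luc HepG2; compounds pinned from DMSO; 24 hr, 37 C; ONE-Glo luciferase detection, 30 min room temperature.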

The target of experiment [8] is Nuclear receptor subfamily 1 group I member 2 (Rattus norvegicus) (UniProt Q9R1A7). Kind of experiment: Rat pregnane X receptor (rPXR) activation by small molecules, qHTS assay (AID 1346983). Note: nearly all actives have a fitted effect of over 20% in size. The conditions noted are these: rPXR luciferase reporter cells, One-Glo luminescence, 24 h; stronger effect = higher value. In short, it runs like this: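 Luminescent readout (One-Glo luciferase, 30 min room temperature) followed 24 hr compound treatment at 37 C of rPXR cells plated 2,000 per well and preincubated 5hr; qHTS format with compounds delivered in DMSO.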

The target of experiment [9] is Nuclear receptor subfamily 1 group I member 2 (Homo sapiens) (UniProt O75469). Kind of experiment: CYP3A4 induction through human pregnane X receptor (PXR) by small molecules, qHTS assay (AID 1346984). Note: nearly all actives have a fitted effect of over 40% in size. In short, it runs like this:
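Cells (DPX-2; HepG2 with PXR element plus CYP3A4-promoter luciferase) settled 5hr, then were treated 24hr at 37C. A 3hr, 3uM-final Luciferin-IPA step preceded luminescence measurement with One-Glo.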

Experiment [10] shares this target. Kind of experiment: Human pregnane X receptor (PXR) activation by small molecules, qHTS assay (AID 1346985). Note: nearly all actives have a fitted effect of over 40% in size. Put shortly: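 DPX-2 cells (HepG2 co-transfected with a PXR response element and a CYP3A4-promoter luciferase construct) were seeded at 2,000 per well, rested 5 hr at 37C, then exposed to DMSO-dissolved compounds for 24 hr. Activation was read as luciferase luminescence.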
% is set by controls: 0 for no effect and ±100 for the full control effect.

Nuclear receptor subfamily 1 group I member 2 (Homo sapiens), sequence (O75469 whole entry, looked up): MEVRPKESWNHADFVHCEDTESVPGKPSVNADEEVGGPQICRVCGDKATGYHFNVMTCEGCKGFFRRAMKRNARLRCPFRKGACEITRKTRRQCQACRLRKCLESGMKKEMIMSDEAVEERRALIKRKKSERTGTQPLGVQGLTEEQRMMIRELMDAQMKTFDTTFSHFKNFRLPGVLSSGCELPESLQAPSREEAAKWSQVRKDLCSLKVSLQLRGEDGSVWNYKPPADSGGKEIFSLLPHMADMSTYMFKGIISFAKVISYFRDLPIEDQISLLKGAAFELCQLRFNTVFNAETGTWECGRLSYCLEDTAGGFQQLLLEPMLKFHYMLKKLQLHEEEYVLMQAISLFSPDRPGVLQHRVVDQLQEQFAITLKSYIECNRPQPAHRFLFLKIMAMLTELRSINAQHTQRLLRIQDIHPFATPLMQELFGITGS
Nuclear receptor subfamily 1 group I member 2 (Rattus norvegicus), sequence (Q9R1A7 whole entry, looked up): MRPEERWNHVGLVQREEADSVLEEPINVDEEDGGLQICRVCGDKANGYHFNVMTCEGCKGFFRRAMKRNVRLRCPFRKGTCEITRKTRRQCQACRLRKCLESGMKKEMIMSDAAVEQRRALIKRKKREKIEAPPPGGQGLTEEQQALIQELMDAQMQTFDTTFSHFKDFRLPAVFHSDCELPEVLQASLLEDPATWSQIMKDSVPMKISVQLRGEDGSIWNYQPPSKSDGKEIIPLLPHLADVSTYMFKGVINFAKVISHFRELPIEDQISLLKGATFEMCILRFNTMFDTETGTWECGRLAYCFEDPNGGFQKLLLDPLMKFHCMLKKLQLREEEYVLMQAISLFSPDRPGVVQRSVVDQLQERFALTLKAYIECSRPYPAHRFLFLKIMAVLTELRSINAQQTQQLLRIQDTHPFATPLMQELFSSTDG
Thyrotropin-releasing hormone receptor (Homo sapiens), sequence (P34981 whole entry, looked up): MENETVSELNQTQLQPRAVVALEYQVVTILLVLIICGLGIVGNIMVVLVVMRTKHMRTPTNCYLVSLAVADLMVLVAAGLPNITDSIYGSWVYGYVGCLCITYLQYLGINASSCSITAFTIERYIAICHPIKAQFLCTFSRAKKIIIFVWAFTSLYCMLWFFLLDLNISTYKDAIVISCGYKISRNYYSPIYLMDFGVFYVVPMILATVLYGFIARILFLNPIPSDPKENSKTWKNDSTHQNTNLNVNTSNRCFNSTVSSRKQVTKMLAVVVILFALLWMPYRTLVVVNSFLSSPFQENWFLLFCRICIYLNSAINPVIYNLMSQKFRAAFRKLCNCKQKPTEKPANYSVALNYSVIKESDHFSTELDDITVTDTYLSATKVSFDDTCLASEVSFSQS

Turning to `CC(C)NC(C)C`, the Potency entry in [1], in experiment [2], in [3], in experiment [4], in experiment [5] and in [6] was “inactive” each time. Further, the Potency result in experiment [7] was “inactive”. Moreover, the max activation in experiment [8] was -0.504% (inactive). Further, the outcome in experiment [9] and in [10] was inactive.
Turning to `O=[N+]([O-])c1ccc(O)c([N+](=O)[O-])c1`, the Potency entry in experiment [1], in experiment [3] and in [7] was “inactive” throughout. Besides, the Potency is 24.4 µM (active) and 54.5 µM (active) in experiment [2]; 48.8 µM (active) and 54.5 µM (active) in experiment [4]; 54.7 µM (active) and 61.1 µM (active) in experiment [6].
As for `C=CC(=O)OCCO`, the Potency result in [1], in experiment [2], in experiment [3], in experiment [5], in experiment [6] and in experiment [7] was “inactive” each time. In [4], the Potency is 55.3 µM (active).
Consider `OCC(O)CO`, for which the Potency entry in [1], in experiment [2], in [3], in [4], in experiment [6] and in experiment [7] was “inactive” in each case. For the same molecule, the result in [9] and in [10] was inactive.
As for `NNC(N)=S`, the Potency result in experiment [1], in experiment [3] and in [6] was “inactive” each time. For the same molecule, the Potency entry in [2] was “inactive and 30.6 µM (active)”; in experiment [4], 25.3 µM (active) and 48.6 µM (active); in experiment [7], 56.6 µM (active) and 21.7 µM (active).
In the case of `O=C(Nc1ccc(Br)cc1)c1cc(Br)cc(Br)c1O`, the Potency result in [1] and in experiment [3] was “inactive” each time. Moreover, the Potency in experiment [2] is 6.31 µM (active) and 8.63 µM (active) and 10.6 µM (active); in experiment [4] it was 17.2 µM (active) and 15.4 µM (active); in experiment [7] it was 13.6 µM (active) and 13.7 µM (active) and 21.1 µM (active). Also, in experiment [8], the max activation was -12.3% (inactive). The call in experiment [10] was inactive.
`CC(C)(C)c1ccccc1O`: the Potency entry in [1], in [2], in experiment [3], in experiment [4], in experiment [6] and in [7] was “inactive” in each case.
For the molecule `O=c1oc2ccccc2c(O)c1C(CC(O)c1ccc(-c2ccc(Br)cc2)cc1)c1ccccc1` (stereo not drawn), the Potency entry in [1], in experiment [2], in [3], in experiment [4], in experiment [6] and in experiment [7] was “inactive” each time. For the same molecule, the max activation in experiment [8] is -5.73% (inactive). Moreover, the outcome in experiment [9] and in experiment [10] was inactive.
Take `ClC1C(Cl)C(Cl)C(Cl)C(Cl)C1Cl` (stereo not drawn): the Potency entry in [1], in experiment [2], in experiment [3], in experiment [4] and in experiment [6] was “inactive” each time.
Turning to `Nn1cnnc1`, the Potency result in [1], in [2], in experiment [3], in experiment [4], in experiment [6] and in experiment [7] was “inactive” throughout.
Turning to `CCCCCCOC(=O)c1ccccc1C(=O)OCCCCCC`, the Potency result in [1], in experiment [2], in experiment [3], in experiment [4] and in experiment [6] was “inactive” each time. Moreover, the Potency in [7] was 55.6 µM (active) and inactive.
In the case of `N#CC(Br)Br`, the Potency entry in [1], in [2], in [3], in experiment [4], in experiment [6] and in [7] was “inactive” throughout.
With `CNC(=O)Oc1cccc2c1OC(C)(C)O2`, the Potency result in experiment [1], in experiment [2], in experiment [3], in experiment [4], in experiment [5] and in experiment [6] was “inactive” in each case. The Potency result in [7] is “inactive”.
For the molecule `C#CCOS(=O)OC1CCCCC1Oc1ccc(C(C)(C)C)cc1` (stereo not drawn), the Potency result in experiment [1], in experiment [3] and in experiment [5] was “inactive” throughout. Besides, the Potency in experiment [2] is 7.08 µM (active) and 7.7 µM (active); in experiment [4], 1.94 µM (active) and 1.93 µM (active); in experiment [7], 8.64 µM (active) and 6.86 µM (active).
Regarding `CCC(C)(c1ccc(O)cc1)c1ccc(O)cc1`, the Potency result in experiment [1], in [2], in [3] and in experiment [6] was “inactive” each time. The Potency in experiment [4] is 61.1 µM (active); in [7] it was 12.2 µM (active) and 5.45 µM (active).
Take `Cc1cc(C)cc(C)c1`: the Potency result in experiment [1], in experiment [2], in experiment [3], in experiment [4], in experiment [6] and in experiment [7] was “inactive” throughout.
Consider `CCOc1cc(C=O)ccc1O`, for which the Potency result in [1], in [2], in [3], in [4], in [6] and in experiment [7] was “inactive” throughout.
`CCc1cccc(CC)c1N(COC)C(=O)CCl`: the Potency entry in [1], in experiment [3], in [5] and in [6] was “inactive” throughout. For the same molecule, the Potency was 39.8 µM (active) and inactive in [2]; 16.7 µM (active) in [4]; 10.5 µM (active) and 1.37 µM (active) in [7].
Turning to `O=[N+]([O-])c1c(Cl)c(Cl)c(Cl)c(Cl)c1Cl`, the Potency result in [1], in experiment [2], in experiment [3], in [4], in experiment [6] and in experiment [7] was “inactive” in each case.
As for `Cc1cc(Cl)ccc1OCCCC(=O)O`, the Potency result in [1], in experiment [2], in [3], in experiment [4], in [6] and in [7] was “inactive” throughout.
For the molecule `CCCCN(CCCC)N=O`, the Potency result in [1], in experiment [2], in experiment [3], in experiment [4], in experiment [6] and in experiment [7] was “inactive” in each case.
Take `Oc1ccc(-c2ccccc2)cc1`: the Potency result in experiment [1], in experiment [2], in experiment [3] and in experiment [6] was “inactive” throughout. Also, the Potency in experiment [4] is 47.9 µM (active) and inactive; in experiment [7], 60.3 µM (active) and 54.5 µM (active).
Consider `C=CCN(CC=C)C(=O)C(Cl)Cl`, for which the Potency result in experiment [1], in experiment [2], in experiment [3], in [4], in experiment [6] and in [7] was “inactive” throughout.
Regarding `CCCCCCCCOC(=O)c1ccccc1C(=O)OCCCCCCCC`, the Potency entry in experiment [1], in experiment [2], in [3], in experiment [4], in [5] and in experiment [6] was “inactive” each time. Further, the Potency in experiment [7] is 68.4 µM (active) and inactive. Also, the max activation in experiment [8] is -0.303% (inactive). In addition, the molecule was called inactive in experiment [9] and in experiment [10].
Take `c1ccc(N=Nc2ccccc2)cc1`: the Potency entry in experiment [1], in experiment [2], in experiment [3], in experiment [4], in experiment [6] and in experiment [7] was “inactive” each time.
Turning to `CCCCC(CC)COC(=O)Cl` (stereo not drawn), the Potency entry in [1], in experiment [2], in experiment [3], in [4], in experiment [6] and in experiment [7] was “inactive” each time.
As to `CCOC(=O)C(C)OC(=O)c1cc(Oc2ccc(C(F)(F)F)cc2Cl)ccc1[N+](=O)[O-]` (stereo not drawn), the Potency entry in experiment [1], in experiment [2], in [3], in experiment [5] and in experiment [6] was “inactive” in each case. Further, the Potency in [7] is 30.5 µM (active).
